“And” between values parts separate entries of the source, which are not always exact repeats. Identical values can stand only once. Results filed as inconclusive are left out. Entries that show only a call come without a potency. The source holds several records for some structures; these can differ, active in one and inactive in another. The source made the active and inactive calls. The call rests on the fitted dose curve; in most records, active means well fitted curve in the direction sought with a large enough effect in the repeat runs; inconclusive means weak or mixed curves; inactive means no such curve, though single readings can be large; an effect the other way counts as inactive or inconclusive.
How the values were obtained:
[1] = biological target: Cytochrome P450 2C9 (Homo sapiens) (UniProt P11712); experiment: Cytochrome P450 Family 2 Subfamily C Member 9 (CYP2C9) small molecule antagonists: luciferase reporter qHTS assay (AID 1671198); conditions: P450-Glo CYP2C9 enzyme assay, luciferin luminescence; series mostly up to 115 µM; further: nearly all actives have a fitted effect of over 50% in size; further: potency means the concentration at half of the fitted maximal effect
In short: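 Enzyme-substrate mix preincubated with compound 10 min at room temperature; reaction started with NADPH regeneration solution, 1 h 37C. Luminescent luciferin product read after 20 min detection reagent.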

[2] = biological target: Cytochrome P450 1A2 (Homo sapiens) (UniProt P05177); experiment: Cytochrome P450 Family 1 Subfamily A Member 2 (CYP1A2) small molecule antagonists: luciferase reporter qHTS assay (AID 1671199); conditions: P450-Glo CYP1A2 enzyme, luciferin luminescence, 1 h; series mostly up to 115 µM; further: nearly all actives have a fitted effect of over 50% in size; further: potency means the concentration at half of the fitted maximal effect
In short: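 Luminescence from luciferin formed by CYP1A2 from a proluciferin substrate, read 20 min after detection reagent. Compound was pre-incubated 10 min with enzyme-substrate, and reaction started with NADPH regeneration solution for 1 h at room temperature; furafylline control.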

[3] = biological target: Voltage-gated inwardly rectifying potassium channel KCNH2 (Homo sapiens) (UniProt Q12809); experiment: Human Ether-a-go-go-Related Gene (hERG) channel small molecule antagonists: fluorescence cell-based qHTS assay (AID 1671200); conditions: hERG-U2OS cells, FluxOR thallium flux fluorescence; series mostly up to 76.8 µM;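 further: hERG-expressing U2OS cells given a thallium stimulus after FluxOR II dye loading; nearly all actives have a fitted effect of over 50% in size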
In short: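 U2OS cells expressing the channel were plated at 1000 cells/well, incubated overnight at 37 C, then loaded with FluxOR II thallium-sensitive dye for 1 h at room temperature in the dark, with a further 10 min at room temperature before stimulation.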

[4] = biological target: Cytochrome P450 3A4 (Homo sapiens) (UniProt P08684); experiment: Cytochrome P450 Family 3 Subfamily A Member 4 (CYP3A4) small molecule antagonists: luciferase reporter qHTS assay (AID 1671201); conditions: P450-Glo CYP3A4 enzyme, luciferin luminescence, 1 h; series mostly up to 115 µM; further: nearly all actives have a fitted effect of over 50% in size
In short: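 P450-Glo CYP3A4 system with proluciferin substrate; compounds preincubated 10 min RT with enzyme-substrate mix, then NADPH regeneration added for 1 h RT. Detection reagent 20 min, luminescence read as relative luminescence units.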

[5] = biological target: Cytochrome P450 2C19 (Homo sapiens) (UniProt P33261); experiment: Cytochrome P450 Family 2 Subfamily C Member 19 (CYP2C19) small molecule antagonists: luciferase reporter qHTS assay (AID 1671197); conditions: P450-Glo CYP2C19 enzyme, luciferin luminescence, 1 h; series mostly up to 115 µM; further: nearly all actives have a fitted effect of over 65% in size; further: potency means the concentration at half of the fitted maximal effect
In short: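 Relative luminescence units recorded 20 min after the detection reagent stopped a 1 h, 37C CYP2C19 reaction on proluciferin substrate, which was started by NADPH regeneration following 10 min room-temperature compound preincubation; ketoconazole positive control.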

Sequence of Cytochrome P450 2C9 (Homo sapiens) (P11712 whole entry, looked up): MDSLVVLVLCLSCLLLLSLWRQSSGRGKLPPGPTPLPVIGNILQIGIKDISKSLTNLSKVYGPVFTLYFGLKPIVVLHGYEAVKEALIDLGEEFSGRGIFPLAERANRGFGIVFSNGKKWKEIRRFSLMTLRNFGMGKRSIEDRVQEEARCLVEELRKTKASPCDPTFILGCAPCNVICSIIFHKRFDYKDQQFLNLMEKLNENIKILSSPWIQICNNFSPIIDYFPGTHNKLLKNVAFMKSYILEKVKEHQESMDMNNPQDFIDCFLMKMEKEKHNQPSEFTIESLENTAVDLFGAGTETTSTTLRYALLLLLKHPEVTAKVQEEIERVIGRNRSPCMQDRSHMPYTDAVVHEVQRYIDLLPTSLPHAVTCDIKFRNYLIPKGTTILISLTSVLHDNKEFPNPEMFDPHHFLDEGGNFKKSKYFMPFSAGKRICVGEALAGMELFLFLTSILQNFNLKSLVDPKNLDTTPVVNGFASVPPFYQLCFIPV
Sequence of Cytochrome P450 1A2 (Homo sapiens) (P05177 whole entry, looked up): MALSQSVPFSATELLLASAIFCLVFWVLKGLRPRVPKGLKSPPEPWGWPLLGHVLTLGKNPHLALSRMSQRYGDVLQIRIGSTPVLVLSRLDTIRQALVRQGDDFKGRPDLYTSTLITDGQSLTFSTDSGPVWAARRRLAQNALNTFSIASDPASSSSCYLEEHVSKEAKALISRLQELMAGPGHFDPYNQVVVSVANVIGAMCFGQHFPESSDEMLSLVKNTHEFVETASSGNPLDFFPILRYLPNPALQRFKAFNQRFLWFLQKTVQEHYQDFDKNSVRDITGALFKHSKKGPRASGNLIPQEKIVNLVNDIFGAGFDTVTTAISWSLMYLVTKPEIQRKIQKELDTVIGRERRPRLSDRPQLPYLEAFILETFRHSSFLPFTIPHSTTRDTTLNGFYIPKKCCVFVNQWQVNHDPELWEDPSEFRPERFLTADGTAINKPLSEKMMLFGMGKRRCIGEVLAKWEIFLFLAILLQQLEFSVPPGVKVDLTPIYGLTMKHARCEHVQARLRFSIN
Sequence of Voltage-gated inwardly rectifying potassium channel KCNH2 (Homo sapiens) (Q12809 whole entry, looked up): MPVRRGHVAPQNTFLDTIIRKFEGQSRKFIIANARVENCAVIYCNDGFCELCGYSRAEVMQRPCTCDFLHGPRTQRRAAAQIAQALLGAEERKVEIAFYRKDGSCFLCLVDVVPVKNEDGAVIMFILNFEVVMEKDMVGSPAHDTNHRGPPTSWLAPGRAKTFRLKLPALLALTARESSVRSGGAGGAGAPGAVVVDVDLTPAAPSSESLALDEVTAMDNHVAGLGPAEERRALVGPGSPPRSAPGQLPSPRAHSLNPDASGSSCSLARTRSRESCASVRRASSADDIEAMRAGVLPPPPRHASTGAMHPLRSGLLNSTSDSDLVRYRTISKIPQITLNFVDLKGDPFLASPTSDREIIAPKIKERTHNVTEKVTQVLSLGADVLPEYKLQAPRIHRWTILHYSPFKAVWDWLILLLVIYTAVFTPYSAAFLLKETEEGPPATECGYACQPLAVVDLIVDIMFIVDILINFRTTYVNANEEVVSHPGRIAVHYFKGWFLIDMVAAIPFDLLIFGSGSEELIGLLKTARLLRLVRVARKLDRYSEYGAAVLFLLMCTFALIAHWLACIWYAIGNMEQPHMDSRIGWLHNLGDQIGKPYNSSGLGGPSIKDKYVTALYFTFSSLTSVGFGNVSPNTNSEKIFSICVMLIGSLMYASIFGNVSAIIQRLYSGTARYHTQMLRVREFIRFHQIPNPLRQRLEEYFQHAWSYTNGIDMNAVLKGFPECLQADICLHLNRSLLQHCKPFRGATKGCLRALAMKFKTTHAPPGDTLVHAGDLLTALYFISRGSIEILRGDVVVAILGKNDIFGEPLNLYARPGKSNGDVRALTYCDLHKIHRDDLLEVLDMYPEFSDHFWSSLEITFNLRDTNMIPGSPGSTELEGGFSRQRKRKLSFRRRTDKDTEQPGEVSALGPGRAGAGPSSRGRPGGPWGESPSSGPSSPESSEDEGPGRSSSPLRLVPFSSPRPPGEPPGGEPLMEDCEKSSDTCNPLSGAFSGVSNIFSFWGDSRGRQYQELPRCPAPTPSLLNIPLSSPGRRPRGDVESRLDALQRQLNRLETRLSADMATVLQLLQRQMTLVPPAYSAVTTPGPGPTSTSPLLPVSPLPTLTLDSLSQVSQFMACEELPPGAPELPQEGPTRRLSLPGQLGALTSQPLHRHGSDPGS
Sequence of Cytochrome P450 2C19 (Homo sapiens) (P33261 whole entry, looked up): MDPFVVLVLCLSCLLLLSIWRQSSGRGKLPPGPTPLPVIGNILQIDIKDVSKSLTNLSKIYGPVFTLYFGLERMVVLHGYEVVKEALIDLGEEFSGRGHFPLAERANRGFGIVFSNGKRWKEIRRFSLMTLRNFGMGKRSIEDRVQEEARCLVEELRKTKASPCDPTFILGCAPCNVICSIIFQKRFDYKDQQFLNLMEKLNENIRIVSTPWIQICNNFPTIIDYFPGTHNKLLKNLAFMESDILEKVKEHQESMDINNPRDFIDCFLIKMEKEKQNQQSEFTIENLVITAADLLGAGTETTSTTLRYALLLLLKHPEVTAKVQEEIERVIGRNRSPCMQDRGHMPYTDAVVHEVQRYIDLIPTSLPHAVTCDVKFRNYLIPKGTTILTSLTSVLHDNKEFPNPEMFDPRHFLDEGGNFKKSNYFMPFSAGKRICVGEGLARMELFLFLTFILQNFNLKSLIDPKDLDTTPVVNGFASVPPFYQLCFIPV
Sequence of Cytochrome P450 3A4 (Homo sapiens) (P08684 whole entry, looked up): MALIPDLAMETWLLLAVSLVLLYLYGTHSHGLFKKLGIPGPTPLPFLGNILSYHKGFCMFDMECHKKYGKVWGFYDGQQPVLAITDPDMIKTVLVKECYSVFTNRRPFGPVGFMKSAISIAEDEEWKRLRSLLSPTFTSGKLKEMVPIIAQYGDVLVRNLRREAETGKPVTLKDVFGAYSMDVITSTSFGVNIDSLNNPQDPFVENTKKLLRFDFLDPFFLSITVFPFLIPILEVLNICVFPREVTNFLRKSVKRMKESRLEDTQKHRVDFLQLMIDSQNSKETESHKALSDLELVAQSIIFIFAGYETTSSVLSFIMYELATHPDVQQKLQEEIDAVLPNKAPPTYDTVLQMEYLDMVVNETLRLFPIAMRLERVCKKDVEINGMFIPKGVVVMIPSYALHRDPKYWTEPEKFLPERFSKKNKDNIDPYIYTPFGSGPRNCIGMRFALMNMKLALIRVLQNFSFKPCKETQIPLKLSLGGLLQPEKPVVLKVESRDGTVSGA

Question: Which Potency [1] does the source give for `C#CCN(C)[C@H](C)Cc1ccccc1` here?
Answer: inactive

Question: What about the Potency [2] of the same compound?
Answer: 17.8 µM (active) and inactive

Question: What about the Potency [3] of the same compound?
Answer: inactive

Question: What about the Potency [4] of the same compound?
Answer: inactive

Question: How did the Potency [2] turn out when `CC(NC(C)(C)C)C(=O)c1cccc(Cl)c1` (configuration not stated) was run?
Answer: inactive

Question: What about the Potency [4] of the same compound?
Answer: inactive

Question: How did the Potency [1] turn out when `CC(C)N1C(=O)c2ccccc2NS1(=O)=O` was run?
Answer: 20 µM (active) and 17.8 µM (active)

Question: And the Potency [2]?
Answer: inactive

Question: What about the Potency [4] of the same compound?
Answer: inactive

Question: Which results are given for `CON(C)C(=O)Nc1ccc(Cl)c(Cl)c1`?
Answer: Potency [5]: 16 µM (active) and 39.9 µM (active); Potency [2]: 1.42 µM (active) and 3.17 µM (active); Potency [3]: inactive; Potency [4]: inactive

Question: `CCOC(=O)c1ccccc1C(=O)OCC` was tested. Which Potency [2] did it give?
Answer: 3.22 µM (active) and 3.17 µM (active)

Question: What about the Potency [4] of the same compound?
Answer: inactive

Question: Which Potency [5] does the source give for `CC(C)NC(=O)N1CC(=O)N(c2cc(Cl)cc(Cl)c2)C1=O` here?
Answer: 7.96 µM (active) and 8.94 µM (active)

Question: What about the Potency [2] of the same compound?
Answer: 12.6 µM (active)

Question: And the Potency [4]?
Answer: inactive

Question: How did the Potency [5] turn out when `O=C(O)c1ccccn1` was run?
Answer: inactive

Question: And the Potency [2]?
Answer: inactive

Question: What about the Potency [4] of the same compound?
Answer: inactive

Question: What does the source list for `ClCc1cccnc1`?
Answer: Potency [5]: 69.8 µM (active) and inactive; Potency [2]: 62.2 µM (active) and inactive; Potency [4]: inactive

Question: For `COP(N)(=O)SC` (configuration not stated), which Potency [5] is on record?
Answer: 39.3 µM (active) and inactive

Question: What about the Potency [2] of the same compound?
Answer: inactive

Question: What about the Potency [3] of the same compound?
Answer: inactive

Question: And the Potency [4]?
Answer: inactive

Question: For `C=CC(N)=O`, which Potency [2] is on record?
Answer: 35.7 µM (active) and inactive

Question: How did the Potency [5] turn out when `OC(O)C(Cl)(Cl)Cl` was run?
Answer: inactive

Question: And the Potency [2]?
Answer: inactive

Question: What about the Potency [4] of the same compound?
Answer: inactive

Question: For `CCNc1nc(NC(C)C)nc(SC)n1`, which Potency [2] is on record?
Answer: 8.02 µM (active) and 11.2 µM (active)

Question: And the Potency [4]?
Answer: inactive

Question: Which results are given for `c1ccc(OP(Oc2ccccc2)Oc2ccccc2)cc1`?
Answer: Potency [1]: inactive; Potency [2]: inactive; Potency [3]: inactive; Potency [4]: inactive

Question: For `Cc1cc(Cl)ccc1O`, which Potency [2] is on record?
Answer: 30.8 µM (active) and 31.7 µM (active)

Question: What about the Potency [3] of the same compound?
Answer: inactive

Question: And the Potency [4]?
Answer: inactive

Question: What does the source list for `CN=C=S`?
Answer: Potency [5]: 80.4 µM (active) and inactive; Potency [2]: 40.3 µM (active); Potency [4]: inactive

Question: For `CC(Oc1ccc(Cl)cc1Cl)C(=O)O` (configuration not stated), which Potency [5] is on record?
Answer: 35.7 µM (active)

Question: What about the Potency [2] of the same compound?
Answer: inactive

Question: What about the Potency [3] of the same compound?
Answer: inactive

Question: What about the Potency [4] of the same compound?
Answer: inactive

Question: Which results are given for `COC(=O)NS(=O)(=O)c1ccc(N)cc1`?
Answer: Potency [5]: 71.3 µM (active) and inactive; Potency [2]: inactive; Potency [4]: inactive

Question: Which Potency [5] does the source give for `Clc1cccc(Cl)c1Cl` here?
Answer: 35.2 µM (active) and inactive

Question: And the Potency [2]?
Answer: inactive

Question: What about the Potency [4] of the same compound?
Answer: inactive

Question: Which Potency [5] does the source give for `COc1ccc2c3c1O[C@H]1[C@@H](O)C=C[C@H]4[C@@H](C2)N(C)CC[C@@]341` here?
Answer: inactive

Question: And the Potency [2]?
Answer: inactive

Question: What about the Potency [4] of the same compound?
Answer: inactive
